# Data taken from the supplement of paper PMC8728848.
# The entries come from a sample that favours the strongest signals as a whole.
# B1: EULS2 M3 (Oryza sativa) (protein)
# chain: MVYCRANPNYAMTARNGAVVLAPANPKDEYQHWIKDMRWSTSIKDEEGYPAFALVNKATGQAIKHSLGQSHPVRLVPYNPEVMDESVLWTESRDVGNGFRCIRMVNNIYLNFDAFHGDKYHGGVRDGTDIVLWKLCEGDSLRWKIQPYYILEQKLISEEDLNSAVDHHHHHH
# B2: pilr alpha (protein)
# chain: MLYGVTQPKHLSASMGGSVEIPFSFYYPWELATAPDVRISWRRGHFHRQSFYSTRPPSIHKDYVNRLFLNWTEGQKSGFLRISNLQKQDQSVYFCRVELDTRSSGRQQWQSIEGTKLSIT
# How the values were obtained:
# Test in all cases: glycan array binding signal (z-score within array); higher = stronger binding
# Settings in all cases: glycan notation: IUPAC condensed, linker removed
# [1] = target: Fuc(a1-2)Gal(b1-4)GlcNAc(b1-3)Gal(b1-4)GlcNAc
# In short: (§1)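 Negative Z-scores can be read as non-binding. The Z-score is calculated within each array and then averaged across arrays of one protein sequence at different concentrations or buffers and across linkers. Arrays, 3228 in all, were curated from the Consortium for Functional Glycomics database and kept only where the protein sequence was available.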
# [2] = target: Fuc(a1-2)Gal(b1-4)GlcNAc(b1-3)Gal(b1-4)GlcNAc(b1-2)Man(a1-3)[Fuc(a1-2)Gal(b1-4)GlcNAc(b1-3)Gal(b1-4)GlcNAc(b1-2)Man(a1-6)]Man(b1-4)GlcNAc(b1-4)GlcNAc
# In short: as §1
# [3] = target: Fuc(a1-2)[Gal(a1-3)]Gal(b1-3)GlcNAc
# In short: as §1
# [4] = target: Fuc(a1-3)[Gal3S(b1-4)]Glc
# In short: as §1
# [5] = target: Gal(a1-3)Gal(b1-3)GlcNAc
# In short: as §1
# [6] = target: Gal(a1-3)Gal(b1-4)Glc
# In short: as §1
# [7] = target: Gal(a1-3)Gal(b1-4)GlcNAc(b1-6)GalNAc
# In short: as §1
# [8] = target: Gal(b1-3)GlcNAc(a1-3)Gal(b1-4)GlcNAc
# In short: as §1
# [9] = target: Gal(b1-3)GlcNAc(b1-3)Gal(b1-4)GlcNAc(b1-3)Gal(b1-4)GlcNAc(b1-2)[Gal(b1-3)GlcNAc(b1-3)Gal(b1-4)GlcNAc(b1-3)Gal(b1-4)GlcNAc(b1-6)]Man(a1-6)[Gal(b1-3)GlcNAc(b1-3)Gal(b1-4)GlcNAc(b1-3)Gal(b1-4)GlcNAc(b1-2)Man(a1-3)]Man(b1-4)GlcNAc(b1-4)[Fuc(a1-6)]GlcNAc
# In short: as §1
# [10] = target: Gal(b1-3)[Fuc(a1-4)]GlcNAc(b1-2)Man
# In short: as §1
# [11] = target: Gal(b1-3)[Fuc(a1-4)]GlcNAc(b1-3)Gal(b1-3)[Fuc(a1-4)]GlcNAc
# In short: as §1
# [12] = target: Gal(b1-4)GalNAc(a1-3)[Fuc(a1-2)]Gal(b1-4)GlcNAc
# In short: as §1
# [13] = target: Gal(b1-4)GalNAc(b1-3)[Fuc(a1-2)]Gal(b1-4)GlcNAc
# In short: as §1
# [14] = target: Gal(b1-4)GlcNAc(b1-3)Gal(b1-4)GlcNAc(b1-3)Gal(b1-4)GlcNAc(b1-3)Gal(b1-4)GlcNAc(b1-2)[Gal(b1-4)GlcNAc(b1-3)Gal(b1-4)GlcNAc(b1-3)Gal(b1-4)GlcNAc(b1-3)Gal(b1-4)GlcNAc(b1-6)]Man(a1-6)[Gal(b1-4)GlcNAc(b1-3)Gal(b1-4)GlcNAc(b1-3)Gal(b1-4)GlcNAc(b1-3)Gal(b1-4)GlcNAc(b1-2)Man(a1-3)]Man(b1-4)GlcNAc(b1-4)[Fuc(a1-6)]GlcNAc
# In short: as §1
# [15] = target: Gal(b1-4)GlcNAc(b1-3)Gal(b1-4)GlcNAc(b1-3)[Gal(b1-4)GlcNAc(b1-3)Gal(b1-4)GlcNAc(b1-6)]GalNAc
# In short: as §1
# [16] = target: Gal3S(b1-4)[Fuc(a1-3)]GlcNAc6S
# In short: as §1
# [17] = target: GalNAc(b1-3)Gal
# In short: as §1
# [18] = target: GalNAc(b1-4)Gal(b1-4)Glc
# In short: as §1
# [19] = target: GalNAc3S(b1-4)[Fuc(a1-3)]GlcNAc
# In short: as §1
# [20] = target: GalNAc4S6S(b1-4)GlcNAc
# In short: as §1
# [21] = target: Glc(a1-4)Glc
# In short: as §1
# [22] = target: Glc(a1-6)Glc(a1-6)Glc(a1-6)Glc
# In short: as §1
# [23] = target: GlcNAc(a1-3)Gal(b1-4)GlcNAc
# In short: as §1
# [24] = target: GlcNAc(a1-4)Gal(b1-4)GlcNAc(b1-3)Gal(b1-4)GlcNAc(b1-3)Gal(b1-4)GlcNAc
# In short: as §1
# [25] = target: GlcNAc(b1-3)Gal(b1-4)GlcNAc(b1-2)Man(a1-3)[GlcNAc(b1-3)Gal(b1-4)GlcNAc(b1-2)Man(a1-6)]Man(b1-4)GlcNAc(b1-4)GlcNAc
# In short: as §1
# [26] = target: GlcNAc(b1-3)Gal(b1-4)GlcNAc(b1-2)[GlcNAc(b1-3)Gal(b1-4)GlcNAc(b1-6)]Man(a1-6)[GlcNAc(b1-3)Gal(b1-4)GlcNAc(b1-2)Man(a1-3)]Man(b1-4)GlcNAc(b1-4)GlcNAc
# In short: as §1
# [27] = target: GlcNAc(b1-3)Gal(b1-4)GlcNAc(b1-3)Gal(b1-4)GlcNAc(b1-3)Gal(b1-4)GlcNAc(b1-2)[GlcNAc(b1-3)Gal(b1-4)GlcNAc(b1-3)Gal(b1-4)GlcNAc(b1-3)Gal(b1-4)GlcNAc(b1-6)]Man(a1-6)[GlcNAc(b1-3)Gal(b1-4)GlcNAc(b1-3)Gal(b1-4)GlcNAc(b1-3)Gal(b1-4)GlcNAc(b1-2)Man(a1-3)]Man(b1-4)GlcNAc(b1-4)[Fuc(a1-6)]GlcNAc
# In short: as §1
# [28] = target: GlcNAc(b1-4)GlcNAc(b1-4)GlcNAc
# In short: as §1
# [29] = target: GlcNAc(b1-4)GlcNAc(b1-4)GlcNAc(b1-4)GlcNAc(b1-4)GlcNAc(b1-4)GlcNAc
# In short: as §1
# [30] = target: GlcNAc(b1-6)Gal(b1-4)GlcNAc
# In short: as §1
# [31] = target: Neu5Ac(a2-3)Gal(b1-3)GalNAc
# In short: as §1
# [32] = target: Neu5Ac(a2-3)Gal(b1-3)GalNAc(b1-4)[Neu5Ac(a2-8)Neu5Ac(a2-3)]Gal(b1-4)Glc
# In short: as §1
# [33] = target: Neu5Ac(a2-3)Gal(b1-4)GlcNAc(b1-3)Gal(b1-4)GlcNAc(b1-3)Gal(b1-4)GlcNAc
# In short: as §1
# [34] = target: Neu5Ac(a2-3)Gal(b1-4)GlcNAc(b1-6)[Gal(b1-3)]GalNAc
# In short: as §1
# [35] = target: Neu5Ac(a2-3)Gal6S(b1-4)GlcNAc
# In short: as §1
# [36] = target: Neu5Ac(a2-3)[GalNAc(b1-4)]Gal(b1-4)GlcNAc
# In short: as §1
# [37] = target: Neu5Ac(a2-3)[GalNAc(b1-4)]Gal(b1-4)GlcNAc(b1-3)GalNAc
# In short: as §1
# [38] = target: Neu5Ac(a2-6)Gal(b1-4)GlcNAc(b1-2)[Neu5Ac(a2-6)Gal(b1-4)GlcNAc(b1-6)]Man(a1-6)[Neu5Ac(a2-6)Gal(b1-4)GlcNAc(b1-2)Man(a1-3)][GlcNAc(b1-4)]Man(b1-4)GlcNAc(b1-4)GlcNAc
# In short: as §1
# [39] = target: Neu5Ac(a2-6)Gal(b1-4)GlcNAc(b1-3)Gal(b1-4)GlcNAc(b1-3)Gal(b1-4)GlcNAc(b1-2)Man(a1-3)[Neu5Ac(a2-6)Gal(b1-4)GlcNAc(b1-3)Gal(b1-4)GlcNAc(b1-3)Gal(b1-4)GlcNAc(b1-2)Man(a1-6)]GalNAc
# In short: as §1
# [40] = target: Neu5Ac(a2-6)GalNAc
# In short: as §1
# [41] = target: Neu5Ac(a2-6)GalNAc(b1-4)GlcNAc
# In short: as §1
# [42] = target: Neu5Ac(a2-8)Neu5Ac(a2-3)[Gal(b1-3)GalNAc(b1-4)]Gal(b1-4)Glc
# In short: as §1
# [43] = target: Neu5Ac(b2-6)Gal(b1-4)GlcNAc
# In short: as §1
# [44] = target: Neu5Gc(a2-6)GalNAc
# In short: as §1
binder,measurement,setting,value
B1,glycan array binding signal (z-score),[1],0.227
same,glycan array binding signal (z-score),[2],0.177
same,glycan array binding signal (z-score),[3],1.44
same,glycan array binding signal (z-score),[4],0.485
same,glycan array binding signal (z-score),[5],8.25
same,glycan array binding signal (z-score),[6],0.227
same,glycan array binding signal (z-score),[7],-0.929
same,glycan array binding signal (z-score),[8],2.02
same,glycan array binding signal (z-score),[9],1.66
same,glycan array binding signal (z-score),[10],1.17
same,glycan array binding signal (z-score),[11],2.13
same,glycan array binding signal (z-score),[12],-0.34
same,glycan array binding signal (z-score),[13],-0.158
same,glycan array binding signal (z-score),[14],0.461
same,glycan array binding signal (z-score),[15],0.234
same,glycan array binding signal (z-score),[16],2.11
same,glycan array binding signal (z-score),[17],2.46
same,glycan array binding signal (z-score),[18],0.053
same,glycan array binding signal (z-score),[19],-0.623
same,glycan array binding signal (z-score),[20],0.056
same,glycan array binding signal (z-score),[21],0.668
same,glycan array binding signal (z-score),[22],1.67
same,glycan array binding signal (z-score),[23],-0.405
same,glycan array binding signal (z-score),[24],-0.139
same,glycan array binding signal (z-score),[25],-0.171
same,glycan array binding signal (z-score),[26],0.562
same,glycan array binding signal (z-score),[27],0.306
same,glycan array binding signal (z-score),[28],-0.413
same,glycan array binding signal (z-score),[29],-0.977
same,glycan array binding signal (z-score),[30],1.64
B2,glycan array binding signal (z-score),[31],-0.231
same,glycan array binding signal (z-score),[32],-0.149
same,glycan array binding signal (z-score),[33],-0.173
same,glycan array binding signal (z-score),[34],-0.533
same,glycan array binding signal (z-score),[35],-0.007
same,glycan array binding signal (z-score),[36],-0.65
same,glycan array binding signal (z-score),[37],0.118
same,glycan array binding signal (z-score),[38],0.09
same,glycan array binding signal (z-score),[39],1.89
same,glycan array binding signal (z-score),[40],-0.546
same,glycan array binding signal (z-score),[41],-0.492
same,glycan array binding signal (z-score),[42],-0.167
same,glycan array binding signal (z-score),[43],-0.768
same,glycan array binding signal (z-score),[44],-0.353
